PubChem BioAssay (Tox21)
Results filed as inconclusive are left out. Activity calls are given as the source filed them. Unless noted, the call rests on the fitted dose curve; in most records, active means well fitted curve in the direction sought with a large enough effect in the repeat runs; inconclusive means weak or mixed curves; inactive means no such curve, though single readings can be large; an effect the other way counts as inactive or inconclusive.

Experiments:
[1] = qHTS assay to test for compound auto fluorescence at 535 nm (green) in HEK293 cells (AID 720680)
[2] = qHTS assay to test for compound auto fluorescence at 460 nm (blue) in HEK293 cell free culture (AID 720681)
How it was run: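 Compounds were added to cell-free DMEM with 10% FBS and fluorescence read directly. The blue channel used 405 nm excitation and 460 nm emission, with triamterene as the reference fluorophore.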

[3] = qHTS assay to test for compound auto fluorescence at 535 nm (green) in HEK293 cell free culture (AID 720682)
How it was run: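 Intrinsic compound fluorescence is measured in culture medium containing 10% FBS, with excitation at 485 nm and detection at 535 nm, referenced to fluorescein.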

[4] = qHTS assay to test for compound auto fluorescence at 590 nm (red) in HEK293 cell free culture (AID 720683)
How it was run: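 Cell-free wells of DMEM with 10% FBS received compound, and intrinsic fluorescence was read at excitation/emission 540/590 nm. Values expressed as equivalence to Rose Bengal sodium.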

[5] = qHTS assay to test for compound auto fluorescence at 590 nm (red) in HepG2 cell free culture (AID 720684)
How it was run: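 Auto fluorescence equivalency versus Rose Bengal sodium, red channel Ex/Em 540/590 nm; compounds in cell-free MEM/10% FBS; DMSO vehicle control.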

[6] = qHTS assay to test for compound auto fluorescence at 460 nm (blue) in HepG2 cell free culture (AID 720685)
How it was run: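 Cell-free plates of MEM plus 10% FBS received 23 nL compound or DMSO vehicle; blue-channel (405/460 nm) intensity scored against triamterene as reference fluorophore.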

[7] = qHTS assay to test for compound auto fluorescence at 535 nm (green) in HepG2 cell free culture (AID 720686)
[8] = qHTS assay to test for compound auto fluorescence at 460 nm (blue) in HepG2 cells (AID 720687)
How it was run: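 HepG2 cells in MEM with 10% FBS, attached overnight at 37 C, were exposed to compound or DMSO for 1 hr at 37 C, 5% CO2. Blue fluorescence was read at 405/460 nm, with triamterene as reference fluorophore.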

[9] = biological target: Glucocorticoid receptor (Homo sapiens) (UniProt P04150); test: qHTS assay to identify small molecule antagonists of the glucocorticoid receptor (GR) signaling pathway (AID 720692; active means well fitted inhibition curve with a large enough effect in the signal ratio in the repeat runs, not every such curve was filed as active; the % refers to the signal ratio)
How it was run: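 Quantitative HTS in antagonist format: HeLa cells expressing endogenous GR and a stably integrated GRE-bla reporter, stimulated with 5 nM dexamethasone (final) alongside test compounds for 18 h.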

[10] = qHTS assay to identify small molecule antagonists of the glucocorticoid receptor (GR) signaling pathway - cell viability counter screen (AID 720693); further: nearly all actives have a fitted effect of over 55% in size
[11] = qHTS assay for identifying genotoxic compounds that show differential cytotoxicity against isogenic chicken DT40 cell lines with known DNA damage response pathways - wild type cell line (AID 743012); further: nearly all actives have a fitted effect of over 60% in size; further: potency means the concentration at half of the fitted maximal effect
How it was run: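 Luminescent ATP viability signal (CellTiter-Glo, 30 min RT) recorded after wild type DT40 cells were incubated with compounds for 40 h at 37 C/5% CO2.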

[12] = qHTS assay for identifying genotoxic compounds that show differential cytotoxicity against isogenic chicken DT40 cell lines with known DNA damage response pathways - Rev3 mutant cell line (AID 743014); further: nearly all actives have a fitted effect of over 55% in size; further: potency means the concentration at half of the fitted maximal effect
[13] = qHTS assay for identifying genotoxic compounds that show differential cytotoxicity against isogenic chicken DT40 cell lines with known DNA damage response pathways - Rad54/Ku70 mutant cell line (AID 743015); further: nearly all actives have a fitted effect of over 60% in size; further: potency means the concentration at half of the fitted maximal effect
[14] = qHTS assay to identify small molecule antagonists of the androgen receptor (AR) signaling pathway - cell viability counter screen (AID 743033; further: nearly all actives have a fitted effect of over 45% in size; further: potency means the concentration at half of the fitted maximal effect)
[15] = qHTS assay to identify small molecule antagonists of the androgen receptor (AR) signaling pathway using the MDA cell line - cell viability counter screen (AID 743041; further: nearly all actives have a fitted effect of over 45% in size; further: potency means the concentration at half of the fitted maximal effect)
How it was run: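 Compound exposure lasted 16 h at 37C in MDA-kb2 AR-luc cells stimulated with R1881. Protease-based CellTiter-Fluor reagent was applied for the final 30 min and fluorescence measured.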

[16] = qHTS assay to identify small molecule antagonists of the thyroid receptor (TR) signaling pathway - cell viability counter screen (AID 743064); further: nearly all actives have a fitted effect of over 50% in size; further: potency means the concentration at half of the fitted maximal effect
How it was run: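 Same-well viability check: GH3.TRE-Luc cells stimulated with 1 nM T3 alongside test compound for 23.5 h, followed by CellTiter-Fluor fluorescence.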

[17] = qHTS assay to identify small molecule antagonists of the thyroid receptor (TR) signaling pathway (AID 743065); further: nearly all actives have a fitted effect of over 55% in size; further: potency means the concentration at half of the fitted maximal effect
How it was run: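 GH3.TRE-Luc rat pituitary cells (two TREs driving luciferase) were dosed with compound, then stimulated with 1 nM T3 (final) for 23.5 h at 37 C. ONE-Glo luminescence was the read-out, with CellTiter-Fluor fluorescence as the cytotoxicity counter-screen.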

[18] = biological target: Glucocorticoid receptor (Homo sapiens) (UniProt P04150); test: qHTS assay to identify small molecule agonists of the glucocorticoid receptor (GR) signaling pathway (AID 720691; active means well fitted activation curve with a large enough effect in the signal ratio in the repeat runs, not every such curve was filed as active; the % refers to the signal ratio)
How it was run: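 Cells: GR-bla HeLa, endogenous GR with stably integrated GRE-beta-lactamase reporter. Treatment 18 h, 37 C, compounds delivered in DMSO. Detection via LiveBLAzer B/G FRET substrate, 2 h RT, fluorescence intensity.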

[19] = biological target: Androgen receptor (Homo sapiens) (UniProt P10275); test: qHTS assay to identify small molecule agonists of the androgen receptor (AR) signaling pathway using the MDA cell line (AID 743040; further: nearly all actives have a fitted effect of over 20% in size)
How it was run: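 Testing was done with the MDA-kb2 AR-luc line, a human breast carcinoma stably transfected with MMTV-luciferase containing AR and GR response elements. Cells were exposed 16 h at 37C before ONE-Glo luminescence detection.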
On the % scale 0 is the no-effect control and ±100 the full control effect.

Glucocorticoid receptor (Homo sapiens), sequence (P04150 whole entry, looked up): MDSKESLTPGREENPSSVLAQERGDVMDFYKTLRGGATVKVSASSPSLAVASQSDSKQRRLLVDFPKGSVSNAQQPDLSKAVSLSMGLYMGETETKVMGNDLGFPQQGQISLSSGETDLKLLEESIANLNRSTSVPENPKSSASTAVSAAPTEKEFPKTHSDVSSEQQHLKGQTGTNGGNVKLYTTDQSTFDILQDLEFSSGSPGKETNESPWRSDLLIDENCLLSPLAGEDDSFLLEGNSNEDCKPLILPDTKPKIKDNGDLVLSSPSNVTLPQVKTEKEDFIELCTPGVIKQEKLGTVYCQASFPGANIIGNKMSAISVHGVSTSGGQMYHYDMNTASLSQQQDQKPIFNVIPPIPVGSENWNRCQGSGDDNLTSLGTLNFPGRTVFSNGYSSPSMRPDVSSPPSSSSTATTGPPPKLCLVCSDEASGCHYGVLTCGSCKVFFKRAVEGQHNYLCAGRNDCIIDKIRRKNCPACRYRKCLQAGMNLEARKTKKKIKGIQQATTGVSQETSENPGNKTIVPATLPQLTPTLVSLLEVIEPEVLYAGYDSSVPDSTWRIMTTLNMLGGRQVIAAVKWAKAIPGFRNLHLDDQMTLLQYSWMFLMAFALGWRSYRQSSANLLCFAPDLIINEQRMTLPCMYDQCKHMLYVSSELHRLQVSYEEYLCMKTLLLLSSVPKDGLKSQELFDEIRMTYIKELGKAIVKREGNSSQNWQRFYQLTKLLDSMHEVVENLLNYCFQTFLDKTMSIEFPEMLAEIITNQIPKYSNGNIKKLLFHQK
Androgen receptor (Homo sapiens), sequence (P10275 whole entry, looked up): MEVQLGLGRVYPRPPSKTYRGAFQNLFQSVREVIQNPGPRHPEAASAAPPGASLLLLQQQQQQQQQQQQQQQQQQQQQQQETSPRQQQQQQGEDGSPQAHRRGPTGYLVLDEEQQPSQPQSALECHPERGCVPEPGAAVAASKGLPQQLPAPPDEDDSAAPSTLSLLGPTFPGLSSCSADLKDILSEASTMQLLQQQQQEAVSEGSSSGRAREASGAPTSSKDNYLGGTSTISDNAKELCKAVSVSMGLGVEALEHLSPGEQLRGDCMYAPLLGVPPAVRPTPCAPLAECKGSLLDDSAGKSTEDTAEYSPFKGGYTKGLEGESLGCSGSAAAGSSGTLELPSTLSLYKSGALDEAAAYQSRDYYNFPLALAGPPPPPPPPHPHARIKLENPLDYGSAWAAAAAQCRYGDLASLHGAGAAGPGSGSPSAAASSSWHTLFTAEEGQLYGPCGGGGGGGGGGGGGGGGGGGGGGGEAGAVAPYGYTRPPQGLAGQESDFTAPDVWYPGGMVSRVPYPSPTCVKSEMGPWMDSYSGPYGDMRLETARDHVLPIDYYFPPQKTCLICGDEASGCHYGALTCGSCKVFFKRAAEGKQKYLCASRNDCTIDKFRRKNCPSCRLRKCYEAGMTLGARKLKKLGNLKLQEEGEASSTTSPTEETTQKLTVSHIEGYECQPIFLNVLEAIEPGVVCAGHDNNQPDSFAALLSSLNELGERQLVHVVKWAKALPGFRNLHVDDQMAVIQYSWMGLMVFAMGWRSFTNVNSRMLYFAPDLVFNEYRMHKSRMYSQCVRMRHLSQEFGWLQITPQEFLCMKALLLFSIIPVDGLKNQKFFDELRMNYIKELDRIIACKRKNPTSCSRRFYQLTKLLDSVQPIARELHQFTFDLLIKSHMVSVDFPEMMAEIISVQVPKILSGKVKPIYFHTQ

Cn1c(NCCN(CCO)CCCc2ccc([N+](=O)[O-])cc2)cc(=O)n(C)c1=O
inactive: outcome [1] | Potency [2] | outcome [3] | outcome [4] | outcome [5] | Potency [6] | outcome [7] | Potency [8] | Potency [9] | Potency [10] | Potency [11] | Potency [12] | Potency [13] | Potency [14] | Potency [15] | Potency [16] | Potency [17]

Cc1cc(O)ccc1N
inactive: outcome [1] | Potency [2] | outcome [3] | outcome [4] | outcome [5] | Potency [6] | outcome [7] | Potency [8] | Potency [18] | Potency [10] | Potency [19]
active: Potency [11] 13.8 µM | Potency [12] 6.14 µM | Potency [13] 9.74 µM | Potency [16] 30.8 µM

CCCC[C@H]1CN(CC2CCOCC2)C(=O)OC12CCN(C1(C)CCN(C(=O)c3c(C)ncnc3C)CC1)CC2
inactive: outcome [1] | Potency [2] | outcome [3] | outcome [4] | outcome [5] | Potency [6] | outcome [7] | Potency [8] | Potency [10] | Potency [11] | Potency [12] | Potency [13] | Potency [14] | Potency [15] | Potency [16] | Potency [17]

Cc1cc(CC(=O)O)c(C)n1-c1ccc(Cl)cc1
active: Potency [11] 26.6 µM | Potency [12] 33.5 µM
inactive: outcome [1] | Potency [2] | outcome [3] | outcome [4] | outcome [5] | Potency [6] | outcome [7] | Potency [8] | Potency [18] | Potency [10] | Potency [14]

O=[N+]([O-])c1cc[n+]([O-])cc1
active: Potency [11] 15.4 µM
inactive: outcome [1] | Potency [2] | outcome [3] | outcome [4] | outcome [5] | Potency [6] | outcome [7] | Potency [8] | Potency [18] | Potency [10] | Potency [12] | Potency [13] | Potency [19] | Potency [15]

C#CCOC(=O)[C@@H](C)Oc1ccc(Oc2ncc(Cl)cc2F)cc1
inactive: outcome [1] | Potency [2] | outcome [3] | outcome [4] | outcome [5] | Potency [6] | outcome [7] | Potency [8] | Potency [18] | Potency [12] | Potency [14] | Potency [15] | Potency [16]

OCCC1CCCCN1 (centres undefined)
inactive: outcome [1] | Potency [2] | outcome [3] | outcome [4] | outcome [5] | Potency [6] | outcome [7] | Potency [8] | Potency [18] | Potency [10] | Potency [12] | Potency [13] | Potency [16] | Potency [17]

COCCCCCCCCOCCC[Si](C)(O[Si](C)(C)C)O[Si](C)(C)C
active: Potency [11] 5.45 µM | Potency [12] 6.11 µM | Potency [13] 6.11 µM | Potency [14] 6.92 µM | Potency [15] 21.7 µM
inactive: outcome [1] | Potency [2] | outcome [3] | outcome [4] | outcome [5] | Potency [6] | outcome [7] | Potency [8] | Potency [10] | Potency [16]

CCN(CC)C(C)CN1c2ccccc2Sc2ccccc21 (centres undefined)
inactive: fluorescence, % of fluorescein [1] -0.0513% [at 18.6 µM] | fluorescence, % of fluorescent control [2] -0.0592% [at 18.6 µM] | activity change [3] -0.135% [at 18.6 µM] | fluorescence, % of fluorescent control [4] -0.0816% [at 18.6 µM] | fluorescence, % of Rose Bengal [5] -0.332% [at 18.6 µM] | fluorescence, % of fluorescent control [6] 0.0011% [at 18.6 µM] | fluorescence, % of fluorescein control [7] -0.0641% [at 18.6 µM] | fluorescence, % of fluorescent control [8] -0.0255% [at 18.6 µM] | Potency [18] | Potency [10] | Potency [12] | Potency [14] | Potency [15]

CC1(C)CCC(C)(C)c2cc(NC(=O)c3ccc(C(=O)O)cc3)ccc21
inactive: outcome [1] | Potency [2] | outcome [3] | outcome [4] | outcome [5] | Potency [6] | outcome [7] | Potency [8] | Potency [18] | Potency [14]
active: Potency [11] 26.6 µM | Potency [13] 23.7 µM

FC(F)(F)C(F)(F)C(F)(F)C(F)(F)C(F)(F)C(F)(F)CCI
inactive: outcome [1] | Potency [2] | outcome [3] | outcome [4] | outcome [5] | Potency [6] | outcome [7] | Potency [8] | Potency [10] | Potency [11] | Potency [12] | Potency [13] | Potency [14] | Potency [15] | Potency [16] | Potency [17]

CCCCCCCCCC(=O)OCC
inactive: outcome [1] | Potency [2] | outcome [3] | outcome [4] | outcome [5] | Potency [6] | outcome [7] | Potency [8] | Potency [10] | Potency [11] | Potency [12] | Potency [13] | Potency [14]

CCCOc1ccc2nc(NC(=O)OC)[nH]c2c1
inactive: outcome [1] | Potency [2] | outcome [3] | outcome [4] | outcome [5] | Potency [6] | outcome [7] | Potency [8] | Potency [10] | Potency [14] | Potency [19] | Potency [15]
active: Potency [11] 0.237 µM | Potency [12] 0.237 µM | Potency [13] 0.335 µM | Potency [17] 0.422 µM

Cc1ncsc1CCO
inactive: outcome [1] | Potency [2] | outcome [3] | outcome [4] | outcome [5] | Potency [6] | outcome [7] | Potency [8] | Potency [10] | Potency [11] | Potency [12] | Potency [13] | Potency [14] | Potency [15] | Potency [16] | Potency [17]

Oc1ccc(Cc2ccccc2)cc1
inactive: outcome [1] | Potency [2] | outcome [3] | outcome [4] | outcome [5] | Potency [6] | outcome [7] | Potency [8] | Potency [18] | Potency [10] | Potency [11] | Potency [16]

Cc1nc2ccccc2n1Cc1ccc(Cl)cc1
inactive: outcome [1] | Potency [2] | outcome [3] | outcome [4] | outcome [5] | Potency [6] | outcome [7] | Potency [8] | Potency [18] | Potency [16]
active: Potency [11] 2.11 µM | Potency [12] 5.31 µM | Potency [13] 4.22 µM | Potency [17] 6.68 µM

CC(=O)O[C@H]1C[C@@H]2CC[C@@H]3[C@H](CC[C@@]4(C)[C@H]3C[C@H]([N+]3(C)CCCCC3)[C@@H]4OC(C)=O)[C@@]2(C)C[C@@H]1N1CCCCC1
inactive: outcome [1] | Potency [2] | outcome [3] | outcome [4] | outcome [5] | Potency [6] | outcome [7] | Potency [8] | Potency [10] | Potency [11] | Potency [12] | Potency [13] | Potency [14] | Potency [15]
